Source: PubChem BioAssay
In the library only some 10% were active in any assay of this set; here they are far more common.
HEK293 tox = Cytotoxic Profiling in HEK 293 Cell Line of Diverse Libraries Using Quantitative High-Throughput Screening; HEK 293 viability, ATP luminescence (CellTiter-Glo), 48-72 h; Potency, µM (series often up to 115 µM), usual class: inhibitors; 94,000 compounds, 6.6% hits; note: nearly all actives have a fitted effect of over 60% in size
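ATP-coupled CellTiter-Glo luminescence served as viability read-out, recorded 10 min after reagent addition at room temperature. HEK 293 cells, 250 cells/well, had been incubated with pintool-transferred compound for 48 or 72 hr at 37 degree Celsius.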
NPR1 antag = Natriuretic polypeptide receptor (hNpr1) antagonism - Primary qHTS; AID 1347048, 2019; HEK293 hNpr1 GloSensor cGMP, ANP-stimulated luminescence; Potency, µM (top dose mostly 46.3 µM), hits mostly inhibitors; Atrial natriuretic peptide receptor 1 (Homo sapiens), P16066; 76,000 compounds, 1.6% hits; calls by dose curve; note: nearly all actives have a fitted effect of over 60% in size
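HEK293 cells stably expressing human Npr1 and cGMP GloSensor pGS-40F, loaded 2 h with 2% GloSensor reagent, given compound 30 min at room temperature. Luminescence read before and 20 min after 0.1 nM hNppA.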
FLuc inh = Firefly luciferase inhibition profiling of diverse chemical library using quantitative high-throughput screening; Luciferin 4-monooxygenase (Photinus pyralis), P08659; purified P. pyralis luciferase, luminescence, biochemical; Potency, µM (series often up to 115 µM), hits mostly inhibitors; 76,000 compounds, 2.5% hits; AID 1347043, 2019; note: nearly all actives have a fitted effect of over 65% in size
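Inhibitors were tested against purified firefly luciferase in a biochemical, low-substrate format (both substrates at 10uM) and luminescence measured with a CCD imager.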
3T3 cytotox = Cytotoxic Profiling in NIH 3T3 Cell Line of Diverse Libraries Using Quantitative High-Throughput Screening; NIH 3T3 viability, CellTiter-Glo ATP luminescence, 48-72 h; Potency, µM (top dose mostly 96.7 µM), actives largely listed as inhibitors; 94,000 compounds, 4.3% hits; AID 1345082, 2018; note: nearly all actives have a fitted effect of over 55% in size
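Cytotoxicity was measured by CellTiter-Glo ATP luminescence after 48 or 72 h compound exposure at 37 °C. Mouse NIH 3T3 fibroblasts were seeded at 400 cells/well and dosed by 23 nL pin transfer.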
GPT2 inh = Primary qHTS assay for inhibitors of Glutamate pyruvate transaminase 2 (GPT2); AID 1671188, 2021; 100,000 compounds, 0.25% hits; Potency, µM (highest dose often 57.7 µM), most hits filed as inhibitors; Alanine aminotransferase 2 (Homo sapiens), Q8TD30; Recombinant GPT2, coupled pyruvate oxidase/HRP Amplex Red fluorescence; note: nearly all actives have a fitted effect of over 60% in size
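Recombinant GPT2 (10ng/uL) with 250uM a-KG and 2mM L-alanine, 30 min at room temperature, in HEPES pH 7.5 buffer. Pyruvate detected by pyruvate oxidase/HRP/Amplex Red fluorescence after 30 min in the dark; AOA (50uM) as positive control.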
NPR1 antag cnf = Natriuretic polypeptide receptor (hNpr1) antagonism - Confirmation | shares compounds with NPR1 antag | HEK293 hNpr1 cGMP GloSensor luminescence, ANP-stimulated | Potency, µM (series often up to 57.6 µM), most hits filed as inhibitors | 1,400 compounds, 76% hits | AID 1347044, 2019; calls by dose curve; note: nearly all actives have a fitted effect of over 70% in size
Npr2 selectivity = Natriuretic polypeptide receptor (hNpr2) antagonism - Subtype selectivity assay; shares compounds with NPR1 antag; HEK293 hNpr2 GloSensor cGMP luminescence, CNP-stimulated; Potency, µM (series often up to 57.6 µM), usual class: inhibitors; 1,400 compounds, 67% hits; calls by dose curve; note: nearly all actives have a fitted effect of over 70% in size
Target sequence (P20594 whole entry, looked up): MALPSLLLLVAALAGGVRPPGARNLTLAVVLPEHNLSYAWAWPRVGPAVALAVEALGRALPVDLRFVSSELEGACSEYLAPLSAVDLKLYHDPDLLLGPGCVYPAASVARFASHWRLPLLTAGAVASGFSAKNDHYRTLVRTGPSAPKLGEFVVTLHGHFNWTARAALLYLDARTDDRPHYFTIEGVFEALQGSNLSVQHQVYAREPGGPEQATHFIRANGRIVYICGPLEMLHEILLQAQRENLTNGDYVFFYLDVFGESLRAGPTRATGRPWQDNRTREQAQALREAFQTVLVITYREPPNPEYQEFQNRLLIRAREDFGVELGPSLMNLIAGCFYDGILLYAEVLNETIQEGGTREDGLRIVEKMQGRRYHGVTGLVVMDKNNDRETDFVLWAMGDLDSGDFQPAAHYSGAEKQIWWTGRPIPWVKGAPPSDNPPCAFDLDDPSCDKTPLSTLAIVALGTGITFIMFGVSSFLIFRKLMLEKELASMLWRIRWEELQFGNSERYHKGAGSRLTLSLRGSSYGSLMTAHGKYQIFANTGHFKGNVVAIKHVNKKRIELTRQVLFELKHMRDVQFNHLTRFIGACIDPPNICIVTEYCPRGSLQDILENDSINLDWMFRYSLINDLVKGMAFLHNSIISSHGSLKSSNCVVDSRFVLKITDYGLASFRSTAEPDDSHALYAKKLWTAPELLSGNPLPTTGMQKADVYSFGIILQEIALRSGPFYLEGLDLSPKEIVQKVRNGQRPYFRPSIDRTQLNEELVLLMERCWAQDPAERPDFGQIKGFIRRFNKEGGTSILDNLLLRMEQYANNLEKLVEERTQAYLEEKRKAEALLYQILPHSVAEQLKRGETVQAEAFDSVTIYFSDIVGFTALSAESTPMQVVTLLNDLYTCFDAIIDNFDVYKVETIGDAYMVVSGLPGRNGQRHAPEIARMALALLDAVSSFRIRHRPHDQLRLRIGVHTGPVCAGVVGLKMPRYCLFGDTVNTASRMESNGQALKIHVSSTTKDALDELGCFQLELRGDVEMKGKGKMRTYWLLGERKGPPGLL
FLuc counter = Natriuretic polypeptide receptor (hNpr1) antagonism - Confirmation firefly luciferase (FLuc) inhibition counterscreen; shares compounds with NPR1 antag; purified FLuc enzyme, luminescence, Km substrate; Potency, µM (highest dose often 57.6 µM), hits mostly inhibitors; 1,400 compounds, 0.7% hits
GloSensor cGMP = Natriuretic polypeptide receptor (hNpr1) antagonism - Counterscreen GloSensor control cell line | AID 1347051, 2019 | Potency, µM (top dose mostly 57.6 µM), most hits filed as inhibitors | HEK293 GloSensor cGMP, SNP-stimulated, luminescence | shares compounds with NPR1 antag | 1,400 compounds, 69% hits; calls by dose curve; note: nearly all actives have a fitted effect of over 70% in size
Hits are given with their value; n = inactive; u = inconclusive; x = not tested or not shown; [ ] = remark or other dose. Unless noted, calls come from the whole dose curve; as a rule, active = well fitted curve in the direction sought with a large enough effect; inconclusive = small, poorly fitted or top-dose-only effect, or another doubt; inactive = no such curve, though single readings can be large; an effect the other way counts as inactive or inconclusive.

SMILES	HEK293 tox	NPR1 antag	FLuc inh	3T3 cytotox	GPT2 inh	NPR1 antag cnf	Npr2 selectivity	FLuc counter	GloSensor cGMP
C=CCNC(=O)c1coc(COc2ccc3c(c2)C(c2cccc(F)c2)N(C(=O)C2CC2)CC3)n1 (stereo unspecified)	u	n	n	u	n	x	x	x	x
COC(=O)CNC(=O)c1cccc(-c2ccc(OC)nn2)c1	n	x	x	n	x	x	x	x	x
CCc1noc(-c2cn(C3CCN(C(=O)c4ccc(C(C)(C)C)cc4)C3)nn2)n1 (stereo unspecified)	u	16µM	n	u	n	24µM	u	n	27µM
CC(=O)N1Cc2ccccc2CC2(CCN(Cc3ccccc3)C2)C1 (stereo unspecified)	n	x	x	n	n	n	n	n	n
COc1ccc(CCc2nc3nccc(-c4ccsc4)n3n2)cc1OC	u	n	n	u	n	x	x	x	x
O=C(c1cc2ccccc2[nH]1)N1CCC2(C1)NC(=O)N(Cc1ccc(F)cc1)C2=O (stereo unspecified)	u	22.4µM	n	u	n	u	u	n	30.6µM
COc1ccc(OC)c(NC(=O)c2cc3c(N4CCSCC4)nc(C)cn3n2)c1	n	n	n	n	n	x	x	x	x
Cn1cc(-c2cnc3[nH]cc(CC(=O)Nc4ccc(C(F)(F)F)cc4)c3c2)cn1	u	u	n	u	n	u	u	n	u
Cc1cc(F)ccc1NC(=O)c1cc2n(n1)CC(c1ccc(Br)cc1)OC2 (stereo unspecified)	79.4µM	u	n	n	n	u	u	n	u
Cc1ccc(C(=O)N2CCN(C(=O)c3nnn4c3COC(c3ccc(F)cc3)C4)CC2)cc1C (stereo unspecified)	45µM	11µM	n	u	n	27µM	22µM	n	24µM
CC(C)c1ccc(CNC(=O)C2CCN(c3cc(C(F)(F)F)ncn3)CC2)cc1	u	13µM	n	u	n	24µM	22µM	n	22µM
CC(C)NC(=O)c1ccc2nnc(-c3ccc(Cl)cc3)n2c1	n	x	x	n	n	x	x	x	x
COc1ccc(-c2noc(CC3CCN(C(=O)COc4ccc(C)cc4)CC3)n2)cc1	u	6.31µM	n	u	n	7.69µM	8.62µM	n	8.62µM
Cc1ccccc1-c1cnc2[nH]cc(CC(=O)NCc3ccccc3)c2c1	u	13µM	n	n	n	25µM	25µM	n	14µM
O=C(NC1CC1)c1cn2cc(-c3cccc(C(F)(F)F)c3)sc2n1	u	x	x	u	n	x	x	x	x
O=C(NCC(F)F)C1CCCN(c2nccc(Nc3ccccc3F)n2)C1 (stereo unspecified)	u	x	x	u	n	x	x	x	x
CC(C)(C)C(=O)NC[C@H]1O[C@H](Cc2cc(-c3ccc(F)cc3)on2)CC[C@@H]1O	u	u	n	n	n	u	u	19.8µM	u
Cc1cnc(-c2cccnc2)n1CC1CCN(C(=O)C2CCC2)C1 (stereo unspecified)	n	x	x	n	n	x	x	x	x
COc1ccc(-c2noc(CC3CCN(C(=O)C4CCN(C(=O)c5ccccc5)CC4)CC3)n2)cc1	u	8.91µM	n	u	n	19.3µM	17.2µM	n	12.2µM
Cc1ccc(C2Cn3nnc(C(=O)N4CCC(C(=O)NC5CCCCC5)CC4)c3CO2)cc1 (stereo unspecified)	n	n	u	n	n	x	x	x	x
COCCCNC(=O)N1CCC2(CC1)CC(N(Cc1ccc(F)cc1)C1CC1)CCO2 (stereo unspecified)	n	n	n	n	n	x	x	x	x
COc1ccc(-c2noc(CC3CCN(C(=O)c4ccc5c(c4)OCO5)CC3)n2)cc1	u	2.82µM	n	u	n	5.44µM	6.11µM	n	4.85µM
Cc1cccc2nc(C(=O)N3CCC4(CC3)CC(c3ccccc3)CN(C)C4)cn12 (stereo unspecified)	u	n	n	n	n	x	x	x	x
O=C(NCCc1cccnc1)c1cc2n(n1)CC(c1ccc(Br)cc1)OC2 (stereo unspecified)	39.8µM	11.2µM	n	u	n	19.3µM	19.3µM	n	12.2µM
CC(C)(C)CC(=O)Nc1nc2c(s1)C[C@@H]1[C@](C)(CO)[C@H](O)CC[C@@]1(C)[C@@H]2CC(=O)O	n	n	n	n	n	x	x	x	x
SMILES	HEK293 tox	NPR1 antag	FLuc inh	3T3 cytotox	GPT2 inh	NPR1 antag cnf	Npr2 selectivity	FLuc counter	GloSensor cGMP
COc1ccc(-c2cnc3[nH]cc(CC(=O)Nc4cccnc4)c3c2)cc1	70.8µM	u	n	u	n	u	n	u	n
Cc1cccc(NC(=O)N2CC(Oc3cccc(-c4nc(C)no4)c3)C2)c1	u	x	x	u	n	x	x	x	x
O=C(NCc1ccccc1)c1cn2cc(-c3ccc(F)cc3)sc2n1	n	x	x	n	n	x	x	x	x
Cc1ccc(-c2cc(C(=O)NCCCc3ccccc3)c3cnn(C)c3n2)c(C)c1	u	x	x	u	n	x	x	x	x
CN(C)CC1(O)CCC2(CCN(C(=O)CCc3nc(-c4ccccc4)no3)CC2)CC1	u	n	n	n	n	x	x	x	x
O=C1CC2(CCN(CC3CC3)CC2)Oc2ccccc2N1c1ccccc1	n	n	n	u	n	x	x	x	x
N#Cc1cccc(CN[C@H]2CO[C@H]3[C@@H]2OC[C@H]3OC(=O)Nc2ccc(Oc3ccccc3)cc2)c1	u	17.8µM	n	u	n	21.7µM	21.7µM	n	19.3µM
CCc1cc(N2CCOC(c3ccc4cc(OC)ccc4c3)C2)nc(C)n1 (stereo unspecified)	35.5µM	11.2µM	n	u	n	21.7µM	21.7µM	u	17.2µM
CC1(c2ccccc2)N(Cc2ccc(O)cc2)C(=O)OC12CCN(C(=O)Cc1ccccc1)CC2 (stereo unspecified)	u	n	n	u	n	x	x	x	x
Cc1ncccc1C(=O)N1CCC2(CC1)CC(N(Cc1ccc(F)cc1)C1CC1)CCO2 (stereo unspecified)	u	n	n	n	n	x	x	x	x
